The text below walks through data of the supplement of paper PMC3545927.

In the experiment the target is furin, P09958. Briefly: furin cleavage Z-score vs untreated control; higher = more cleavage, active = 3.5 or more, inactive = 1 or less, 8 variable residues between constant flanks. The method, then:
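Multiplexed peptide-cDNA fusion cleavage assay. 8-mer variable peptides flanked by constant Cys-Ala (N-term) and Ala-Gly-Asn-Ala-Ser-Ala-Ser-Ala (C-term) and conjugated to a cDNA oligonucleotide were bead-immobilised via the N-terminus. They were treated with purified furin at a 1:10 enzyme:substrate ratio in 50 mM HEPES pH 7.5, 1 mM CaCl2, 100 mM NaCl for 7.5, 15 or 30 min. Released cDNA was counted by next-generation sequencing, and log counts versus no-furin controls were lowess-adjusted and converted to robust Z-scores.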

This is one part of the list. How many sequences the whole screen found active is unknown.

furin, P09958, sequence (P09958 whole entry, the tested form may be a part): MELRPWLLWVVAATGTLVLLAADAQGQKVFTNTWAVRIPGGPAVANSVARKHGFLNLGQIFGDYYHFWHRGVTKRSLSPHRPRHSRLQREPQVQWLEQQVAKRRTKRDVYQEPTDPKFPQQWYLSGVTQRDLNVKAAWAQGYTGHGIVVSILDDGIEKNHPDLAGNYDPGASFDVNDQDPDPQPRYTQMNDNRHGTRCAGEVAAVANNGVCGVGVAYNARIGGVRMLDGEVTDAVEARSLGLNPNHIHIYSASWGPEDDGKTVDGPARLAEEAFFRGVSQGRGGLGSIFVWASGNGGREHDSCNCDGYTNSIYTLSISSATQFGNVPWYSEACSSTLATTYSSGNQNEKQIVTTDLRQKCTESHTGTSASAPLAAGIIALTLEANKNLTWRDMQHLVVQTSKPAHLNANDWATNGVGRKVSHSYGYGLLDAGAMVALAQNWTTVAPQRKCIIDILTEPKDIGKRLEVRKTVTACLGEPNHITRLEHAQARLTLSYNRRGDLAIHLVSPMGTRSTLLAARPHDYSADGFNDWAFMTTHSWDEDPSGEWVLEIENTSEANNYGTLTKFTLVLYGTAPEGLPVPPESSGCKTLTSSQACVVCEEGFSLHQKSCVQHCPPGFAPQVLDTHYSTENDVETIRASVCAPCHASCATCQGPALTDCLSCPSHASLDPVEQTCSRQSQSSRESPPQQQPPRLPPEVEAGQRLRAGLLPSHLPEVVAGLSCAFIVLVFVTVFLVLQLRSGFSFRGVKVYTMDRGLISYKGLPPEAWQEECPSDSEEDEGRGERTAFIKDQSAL

On to CARRKRKGSDAGNASASA [FS-2451], for which the “furin cleavage Z-score” value reads like this: (7.5 min) 0.854 (inactive); (15 min) 2.01; (30 min) 1.02.

As for CARRGRSGGAAGNASASA [FS-2227], the “furin cleavage Z-score” value was -0.325 (inactive) (7.5 min), -0.173 (inactive) (15 min) and -0.877 (inactive) (30 min).

With CARNHRDAGAAGNASASA [FS-1756], the “furin cleavage Z-score” value is 1.3 (7.5 min), 0.109 (inactive) (15 min) and 0.263 (inactive) (30 min).

CARRKRHDIAAGNASASA [FS-3053]: the “furin cleavage Z-score” value is, setting by setting: (7.5 min) 9.56 (active); (15 min) 8.72 (active); (30 min) 8.78 (active).

Turning to CASTPCSAALAGNASASA [HC2543], the “furin cleavage Z-score” value was -1.2 (inactive) (7.5 min), -0.501 (inactive) (15 min) and 0.383 (inactive) (30 min).

CARTKREAGAAGNASASA [FS-2189]: the “furin cleavage Z-score” value by setting is: (7.5 min) 10.6 (active); (15 min) 10.5 (active); (30 min) 7.02 (active).

Consider CARRKRSAGAAGNASASA [FS-1779], for which the “furin cleavage Z-score” value is 11.3 (active) (7.5 min), 10.7 (active) (15 min) and 8.77 (active) (30 min).

Regarding CARKNRPAGAAGNASASA [FS-1729], the “furin cleavage Z-score” value is -0.275 (inactive) (7.5 min), -0.752 (inactive) (15 min) and -0.0808 (inactive) (30 min).

CARAQRSAGAAGNASASA [FS-1994]: the “furin cleavage Z-score” value was 0.322 (inactive) (7.5 min), 0.0646 (inactive) (15 min) and 1.56 (30 min).

On to CARRKRSAALAGNASASA [FS-2371], for which the “furin cleavage Z-score” value is 10.8 (active) (7.5 min), 11.7 (active) (15 min) and 9.76 (active) (30 min).

For the sequence CAMEVCSQHLAGNASASA [HC1710], the “furin cleavage Z-score” value is 0.136 (inactive) (7.5 min), 0.13 (inactive) (15 min) and -0.0969 (inactive) (30 min).

On to CAMEECAQHLAGNASASA [HC21], for which the “furin cleavage Z-score” value was -0.625 (inactive) (7.5 min), -0.0837 (inactive) (15 min) and -0.768 (inactive) (30 min).

For the sequence CATLHGPTPLAGNASASA [HC969], the “furin cleavage Z-score” value is 0.77 (inactive) (7.5 min), 0.336 (inactive) (15 min) and -0.402 (inactive) (30 min).

For the sequence CARYARWAGAAGNASASA [FS-1808], the “furin cleavage Z-score” value runs as follows: (7.5 min) 3.25; (15 min) 3.55 (active); (30 min) 4.67 (active).

For CARRQRRVPGAGNASASA [FS-3060], the “furin cleavage Z-score” value runs as follows: (7.5 min) 0.752 (inactive); (15 min) 1.27; (30 min) 2.47.

As for CARYARKIEPAGNASASA [FS-2847], the “furin cleavage Z-score” value is 0.34 (inactive) (7.5 min), 1.98 (15 min) and 2.59 (30 min).

In the case of CAEDEREISVAGNASASA [HC1292], the “furin cleavage Z-score” value by setting is: (7.5 min) 0.521 (inactive); (15 min) -0.358 (inactive); (30 min) 1.28.

CARRKRHISVAGNASASA [FS-3262]: the “furin cleavage Z-score” value was 5.85 (active) (7.5 min), 5.59 (active) (15 min) and 7.18 (active) (30 min).

As to CARYHRDAGAAGNASASA [FS-1809], the “furin cleavage Z-score” value is 1.33 (7.5 min), 1.22 (15 min) and 0.229 (inactive) (30 min).

Regarding CARRKRRAPLAGNASASA [FS-2594], the “furin cleavage Z-score” value was 4.11 (active) (7.5 min), 6.31 (active) (15 min) and 6.38 (active) (30 min).

For the sequence CAMEECQQHLAGNASASA [HC39], the “furin cleavage Z-score” value runs as follows: (7.5 min) 1.54; (15 min) 0.787 (inactive); (30 min) 2.55.

On to CALALPQRAYAGNASASA [HC561], for which the “furin cleavage Z-score” value is 0.0304 (inactive) (7.5 min), 1.97 (15 min) and 1.07 (30 min).

For the sequence CAQVVTSTWVAGNASASA [HC2162], the “furin cleavage Z-score” value (7.5 min) was 0.38 (inactive), the “furin cleavage Z-score” value (15 min) is 0.0342 (inactive) and the “furin cleavage Z-score” value (30 min) is 0.112 (inactive).

Turning to CAEWVTSTWVAGNASASA [HC2168], the “furin cleavage Z-score” value (7.5 min) is 0.00297 (inactive), the “furin cleavage Z-score” value (15 min) is 0.984 (inactive) and the “furin cleavage Z-score” value (30 min) was 0.871 (inactive).

For CAVVCCSISYAGNASASA [HC2044], the “furin cleavage Z-score” value was 0.197 (inactive) (7.5 min), -0.41 (inactive) (15 min) and -0.348 (inactive) (30 min).

On to CARKKREKKKAGNASASA [FS-2964], for which the “furin cleavage Z-score” value is, setting by setting: (7.5 min) -0.433 (inactive); (15 min) -0.316 (inactive); (30 min) 0.927 (inactive).

Take CARKKRREEKAGNASASA [FS-1828]: the “furin cleavage Z-score” value is, setting by setting: (7.5 min) -0.326 (inactive); (15 min) 2.8; (30 min) 0.74 (inactive).

Take CARKKRSTKKAGNASASA [FS-2270]: the “furin cleavage Z-score” value reads like this: (7.5 min) 5.56 (active); (15 min) 7.13 (active); (30 min) 6.85 (active).

Turning to CARKKRYDRKAGNASASA [FS-2395], the “furin cleavage Z-score” value by setting is: (7.5 min) 4.56 (active); (15 min) 7.7 (active); (30 min) 7.88 (active).

As for CARKKRATHSAGNASASA [FS-2562], the “furin cleavage Z-score” value is 11.5 (active) (7.5 min), 12.2 (active) (15 min) and 9.97 (active) (30 min).

As for CARKKRADKKAGNASASA [FS-2961], the “furin cleavage Z-score” value runs as follows: (7.5 min) 5 (active); (15 min) 6.53 (active); (30 min) 5.44 (active).
